Test results from PubChem BioAssay (Tox21).
Results filed as inconclusive are left out. Active and inactive are the calls of the source. Unless noted, the call rests on the fitted dose curve.

Columns and labels:
[1] = qHTS assay to identify small molecule antagonists of the sonic hedgehog signaling (Shh) pathway (AID 1259369); further: nearly all actives have a fitted effect of over 45% in size; further: potency means the concentration at half of the fitted maximal effect
Summary of the method: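 NIH/3T3 stable Gli1-Luc clone, 2,000 cells/well, 4hr settle; cpd + conditioned medium 24hr; Luc reagent 30min RT; luminescence.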

[2] = target: Estrogen receptor beta (Homo sapiens) (UniProt Q92731); experiment: qHTS assay to identify small molecule antagonists of the estrogen receptor beta (ER-beta) signaling pathway (AID 1259378; active means well fitted inhibition curve with a large enough effect in the signal ratio in the repeat runs, not every such curve was filed as active; the % refers to the signal ratio; further: potency means the concentration at half of the fitted maximal effect)
Summary of the method: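 ER-beta-UAS-bla HEK293T cells in 2% charcoal-stripped FBS medium treated with compound plus 1nM final 17-beta-estradiol for 16 hr at 37C. Beta-lactamase reporter read by FRET substrate fluorescence after 2 hours at room temperature.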

[3] = qHTS assay to identify small molecule agonists of the androgen receptor (AR) signaling pathway in the presence of an antagonist - cell viability counter screen (AID 1259379; active means well fitted curve in the direction sought with a large enough effect in the repeat runs; an effect the other way counts as inactive or inconclusive;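 further: MDA-kb2 human breast cancer cells carrying an MMTV luciferase reporter; series mostly up to about 92 µM; nearly all actives have a fitted effect of over 25% in size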)
Summary of the method: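 MDA-kb2 viability measured by CellTiter-Fluor fluorescence in the same wells as the luciferase signal; nilutamide 3.0uM final; 15-point compound titration; 16 hr at 37C.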

[4] = target: Estrogen receptor (Homo sapiens) (UniProt P03372); experiment: qHTS assay to identify small molecule agonists of the estrogen receptor alpha (ER-alpha) signaling pathway in the presence of an antagonist (AID 1259383); further: top concentration of the series differs between compounds; nearly all actives have a fitted effect of over 15% in size
Summary of the method: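 Quantitative HTS confirmation: compounds titrated at 15 concentrations onto estrogen-deprived VM7Luc4E2 cells carrying a four-ERE luciferase construct, with ICI-182,780 present at 10.0nM final. Signal is luminescence after 22hr exposure.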

[5] = qHTS assay to identify small molecule agonists or antagonists of the thyroid stimulating hormone receptor (TSHR) signaling pathway - wild type cell line counter screen (AID 1259384)
Summary of the method: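 Wild-type Hek293 cells, 800/well, 18 h at 37C, then compound with Ro20-1724 for 30 min RT. cAMP by HTRF (cAMP-d2/anti-cAMP cryptate), 1 h RT, fluorescence read. 15 concentrations, triplicates.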

[6] = target: Thyrotropin receptor (Homo sapiens) (UniProt P16473); experiment: qHTS assay to identify small molecule antagonists of the thyroid stimulating hormone receptor (TSHR) signaling pathway (AID 1259385); further: nearly all actives have a fitted effect of over 20% in size
Summary of the method: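 TSHR-HEK293 cells (800/well) plated 18 h, then compounds with Ro20-1724 and TSH at 1.5 ng/mL final, 30 min at room temperature. cAMP quantified by HTRF (cAMP-d2/anti-cAMP-cryptate, 1 h); 15 concentrations in triplicate.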

[7] = qHTS assay to identify small molecule antagonists of the estrogen receptor beta (ER-beta) signaling pathway - cell viability counter screen (AID 1259382; active means well fitted curve in the direction sought with a large enough effect in the repeat runs; an effect the other way counts as inactive or inconclusive; further: series mostly up to about 92 µM; nearly all actives have a fitted effect of over 55% in size)
Summary of the method: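 Readout: luminescence, CellTiter-Glo, same wells as bla assay. System: ER-beta-UAS-bla GripTite HEK293T, 2% charcoal-stripped FBS. Exposure: compounds plus 1nM 17-beta-estradiol, 16 hr, 37C.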

[8] = qHTS assay to identify small molecule agonists of the estrogen receptor beta (ER-beta) signaling pathway - cell viability counter screen (AID 1259380; active means well fitted curve in the direction sought with a large enough effect in the repeat runs; an effect the other way counts as inactive or inconclusive; further: nearly all actives have a fitted effect of over 30% in size; further: potency means the concentration at half of the fitted maximal effect)
Summary of the method: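 Measured: luminescence from CellTiter-Glo after 30 min at room temperature, added to wells already read for the LiveBLAzer FRET reporter (2 hr substrate); ER-beta-UAS-bla HEK293T cells had 16 hr compound treatment at 37C, 5% CO2.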

[9] = target: Androgen receptor (Homo sapiens) (UniProt P10275); experiment: qHTS assay to identify small molecule agonists of the androgen receptor (AR) signaling pathway in the presence of an antagonist (AID 1259381); further: nearly all actives have a fitted effect of over 15% in size
Summary of the method: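 Luminescent ONE-Glo read, 30min at room temperature, follows 16hr compound exposure (15 concentrations) of MDA-kb2 cells at 37C, 0% CO2, with nilutamide added at 3.0uM final.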
On the % scale 0 is the no-effect control and ±100 the full control effect.

Sequence of Estrogen receptor (Homo sapiens) (P03372 whole entry, looked up): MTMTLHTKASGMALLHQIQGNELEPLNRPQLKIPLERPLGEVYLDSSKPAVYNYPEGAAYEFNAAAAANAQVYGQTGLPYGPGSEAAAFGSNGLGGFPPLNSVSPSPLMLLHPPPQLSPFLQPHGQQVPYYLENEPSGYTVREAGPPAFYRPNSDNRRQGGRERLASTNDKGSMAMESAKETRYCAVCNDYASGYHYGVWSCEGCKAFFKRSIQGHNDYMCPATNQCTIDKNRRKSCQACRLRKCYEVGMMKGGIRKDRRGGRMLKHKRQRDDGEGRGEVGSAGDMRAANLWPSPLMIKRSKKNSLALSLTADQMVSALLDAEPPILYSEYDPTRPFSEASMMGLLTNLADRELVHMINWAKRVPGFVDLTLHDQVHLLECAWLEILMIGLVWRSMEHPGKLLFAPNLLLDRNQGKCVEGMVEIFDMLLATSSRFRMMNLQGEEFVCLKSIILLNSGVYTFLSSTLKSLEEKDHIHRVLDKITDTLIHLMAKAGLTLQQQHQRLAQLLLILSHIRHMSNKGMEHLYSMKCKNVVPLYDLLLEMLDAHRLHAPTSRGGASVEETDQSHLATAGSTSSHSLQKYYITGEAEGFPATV
Sequence of Estrogen receptor beta (Homo sapiens) (Q92731 whole entry, looked up): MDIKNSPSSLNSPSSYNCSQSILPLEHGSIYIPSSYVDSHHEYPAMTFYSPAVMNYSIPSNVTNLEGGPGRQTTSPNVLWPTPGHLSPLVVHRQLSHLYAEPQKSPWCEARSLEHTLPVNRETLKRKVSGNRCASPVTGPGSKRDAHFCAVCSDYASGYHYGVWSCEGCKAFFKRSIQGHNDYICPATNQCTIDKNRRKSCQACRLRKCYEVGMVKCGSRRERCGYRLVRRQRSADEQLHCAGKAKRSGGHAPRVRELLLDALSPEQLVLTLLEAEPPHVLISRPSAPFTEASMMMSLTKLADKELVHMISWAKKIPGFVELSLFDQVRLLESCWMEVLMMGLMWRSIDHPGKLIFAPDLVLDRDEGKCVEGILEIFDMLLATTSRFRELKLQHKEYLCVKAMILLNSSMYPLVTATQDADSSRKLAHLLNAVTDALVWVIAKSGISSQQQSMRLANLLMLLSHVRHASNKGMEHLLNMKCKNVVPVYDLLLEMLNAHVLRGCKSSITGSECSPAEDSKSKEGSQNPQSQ
Sequence of Androgen receptor (Homo sapiens) (P10275 whole entry, looked up): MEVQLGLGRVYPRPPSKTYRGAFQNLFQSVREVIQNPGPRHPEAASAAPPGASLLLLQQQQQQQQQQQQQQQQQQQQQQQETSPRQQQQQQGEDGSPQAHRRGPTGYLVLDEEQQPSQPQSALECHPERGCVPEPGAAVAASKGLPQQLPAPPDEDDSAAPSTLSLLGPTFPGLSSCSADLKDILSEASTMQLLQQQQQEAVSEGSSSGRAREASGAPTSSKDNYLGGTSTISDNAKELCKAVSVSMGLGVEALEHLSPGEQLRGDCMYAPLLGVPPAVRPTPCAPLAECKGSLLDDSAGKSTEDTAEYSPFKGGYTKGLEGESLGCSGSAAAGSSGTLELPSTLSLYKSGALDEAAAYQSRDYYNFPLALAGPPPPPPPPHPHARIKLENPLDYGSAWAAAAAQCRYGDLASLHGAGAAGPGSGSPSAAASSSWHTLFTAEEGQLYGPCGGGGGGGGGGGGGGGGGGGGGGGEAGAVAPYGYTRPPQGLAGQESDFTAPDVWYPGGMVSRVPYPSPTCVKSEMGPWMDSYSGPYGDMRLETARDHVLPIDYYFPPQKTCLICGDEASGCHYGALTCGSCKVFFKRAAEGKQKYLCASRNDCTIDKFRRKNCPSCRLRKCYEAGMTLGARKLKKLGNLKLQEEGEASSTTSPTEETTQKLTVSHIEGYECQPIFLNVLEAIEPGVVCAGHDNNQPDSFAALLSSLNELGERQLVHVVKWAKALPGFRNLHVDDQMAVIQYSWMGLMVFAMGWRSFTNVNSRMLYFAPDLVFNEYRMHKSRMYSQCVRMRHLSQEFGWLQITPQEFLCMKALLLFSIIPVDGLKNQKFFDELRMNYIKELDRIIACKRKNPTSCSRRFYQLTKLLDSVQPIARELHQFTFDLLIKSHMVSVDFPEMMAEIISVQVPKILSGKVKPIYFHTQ
Sequence of Thyrotropin receptor (Homo sapiens) (P16473 whole entry, looked up): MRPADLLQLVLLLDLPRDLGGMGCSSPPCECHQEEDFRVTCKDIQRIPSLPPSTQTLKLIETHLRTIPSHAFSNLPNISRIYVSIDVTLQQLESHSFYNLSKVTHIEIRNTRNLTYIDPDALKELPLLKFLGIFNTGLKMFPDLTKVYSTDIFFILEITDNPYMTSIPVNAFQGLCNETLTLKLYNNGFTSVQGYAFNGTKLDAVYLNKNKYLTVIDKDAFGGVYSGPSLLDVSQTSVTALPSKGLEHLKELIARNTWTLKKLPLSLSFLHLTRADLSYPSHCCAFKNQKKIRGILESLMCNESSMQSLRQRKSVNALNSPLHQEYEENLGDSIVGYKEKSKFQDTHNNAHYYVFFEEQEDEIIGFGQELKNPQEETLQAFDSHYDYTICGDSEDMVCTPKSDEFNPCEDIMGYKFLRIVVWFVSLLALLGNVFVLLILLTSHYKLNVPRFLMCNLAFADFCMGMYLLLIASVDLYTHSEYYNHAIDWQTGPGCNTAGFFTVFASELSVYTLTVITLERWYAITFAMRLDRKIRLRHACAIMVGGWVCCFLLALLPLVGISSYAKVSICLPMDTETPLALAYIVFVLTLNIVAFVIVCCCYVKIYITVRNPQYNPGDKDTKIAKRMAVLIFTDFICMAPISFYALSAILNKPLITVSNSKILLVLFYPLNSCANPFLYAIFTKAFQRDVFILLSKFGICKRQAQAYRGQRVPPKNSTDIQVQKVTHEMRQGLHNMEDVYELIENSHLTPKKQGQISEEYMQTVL

O[C@@H](COc1cccc2ncccc12)CN1CCN(C2c3ccccc3[C@@H]3[C@H](c4ccccc42)C3(F)F)CC1 (some centres not stated)
inactive: Potency [3] | Potency [4] | Potency [5] | Potency [6]
active: Potency [1] 13.3 µM | Potency [2] 16.8 µM

S=C([S-])NCCNC(=S)[S-].[Mn+2]
inactive: Potency [1] | Potency [2] | Potency [3] | Potency [7] | Potency [5] | Potency [6]

CN(C)c1ccc(C(c2ccccc2)c2ccc(N(C)C)cc2)cc1
active: Potency [1] 3.06 µM | Potency [8] 17.2 µM
inactive: Potency [3] | Potency [9] | Potency [5] | Potency [6]

Brc1c2ccccc2c(Br)c2ccccc12
inactive: activity change, negative = inhibition [1] 2.55% [at 8.39 µM] | activity, negative = inhibition [2] 14.5% [at 8.39 µM] | activity change, negative = cytotoxicity [3] 0.897% [at 8.39 µM] | activity change, negative = cytotoxicity [7] 7.62% [at 8.39 µM] | activation [4] -0.192% [at 8.39 µM] | cAMP activity change [5] 1.89% [at 8.39 µM, active compounds read high] | activity change, negative = inhibition [6] -6.18% [at 8.39 µM]

CCCCCCCCCCCc1ccccc1
inactive: Potency [1] | Potency [3] | Potency [8] | Potency [7] | Potency [4] | Potency [5] | Potency [6]

O=C1c2ccccc2S(=O)(=O)N1CCCCN1CCN(c2ncccn2)CC1
inactive: Potency [1] | Potency [3] | Potency [8] | Potency [7] | Potency [4] | Potency [5] | Potency [6]

CCCCC(CC)COC(=O)CCCCCCCCC(=O)OCC(CC)CCCC (configuration not stated)
inactive: Potency [1] | Potency [3] | Potency [8] | Potency [7] | Potency [4] | Potency [5] | Potency [6]

COC(=O)c1ccc(I)cc1S(=O)(=O)NC(=O)Nc1nc(C)nc(OC)n1
inactive: Potency [1] | Potency [3] | Potency [8] | Potency [7] | Potency [5] | Potency [6]

COc1ccc(-c2nc3ccc(C4=NNC(=O)CC4C)cc3[nH]2)cc1 (configuration not stated)
inactive: Potency [3] | Potency [8] | Potency [9] | Potency [4] | Potency [5]
active: Potency [1] 8.41 µM

Nc1cc(C(=O)O)c(O)c(S(=O)(=O)O)c1
inactive: Potency [1] | Potency [2] | Potency [3] | Potency [7] | Potency [5]

Nc1cccc(S(=O)(=O)c2cccc(N)c2)c1
inactive: Potency [1] | Potency [3] | Potency [8] | Potency [7] | Potency [4] | Potency [5] | Potency [6]

C=CC1CC2C=CC1C2 (configuration not stated)
inactive: Potency [1] | Potency [3] | Potency [8] | Potency [7] | Potency [4]

Nc1ncn([C@H]2C[C@H](O)[C@@H](CO)O2)c(=O)n1
inactive: Potency [1] | Potency [3] | Potency [8] | Potency [7]

C[C@@H](c1ncncc1F)C(O)(Cn1cncn1)c1ccc(F)cc1F (some centres not stated)
inactive: Potency [1] | Potency [3] | Potency [8] | Potency [9] | Potency [7] | Potency [4] | Potency [5] | Potency [6]
